Unmarked numbers belong to inactive results.

The subject of this experiment is Madurella mycetomatis MM55. As to the kind of experiment: percent growth relative to solvent control; higher = less inhibition, active = 20 or less. The following applies: 100 µM; 7 days.
Consider `CCOC(=O)c1noc(N)c1-c1ccccc1`, for which the percent growth was 87.2%. On to `CC1CCCCN1C(=O)NCCc1coc(-c2ccc(F)cc2)n1` (stereo not given), for which the percent growth is 70%. As for `CCOc1ccccc1NC(C)C(=O)Nc1cc(C(F)(F)F)ccc1N1CCOCC1` (stereo not given), the percent growth was 76.7%.

With `NS(=O)(=O)c1cncc(-c2ccc3nccc(-c4cn[nH]c4)c3n2)c1`, the percent growth was 143%. As for `CCCn1c(CNc2ccccc2O)nc2ccccc21`, the figure is 91.1%; as for `COc1cc(C2=NCCN2)ccc1-n1cc(-c2cccc(C3=NCCN3)c2)nn1`, 166%; as for `CC1CC1C(=O)NC1CCN(CC2(c3ccccc3)CCCCC2)CC1` (stereo not given), 92.9%. Then `Cc1ccccc1C(=O)N1N=C(Nc2ccccc2)SC1(C)C`, with 93.7%. For `CO[C@H]1/C=C/O[C@@]2(C)Oc3c(C)c(O)c4c(O)c(/c(=C/NN5CCN(C)CC5)c(O)c4c3C2=O)=N\C(=O)/C(C)=C\C=C/[C@H](C)[C@H](O)[C@@H](C)[C@@H](O)[C@@H](C)[C@H](OC(C)=O)[C@@H]1C`, the percent growth is 92.6%.

On to `FC(F)(F)c1ccc(N(c2cccnc2)C2CCN(c3ccc(C(F)(F)F)cn3)CC2)cc1`, for which the percent growth is 59.5%. `NCCC(O)C(=O)N[C@@H]1C[C@H](N)[C@@H](OC2O[C@H](CN)[C@@H](O)[C@H](O)[C@H]2O)[C@H](O)C1OC1O[C@H](CO)[C@@H](O)[C@H](N)[C@H]1O` (stereo not given in full): the percent growth was 102%.

With `Cc1cc(C)n2nc(C(=O)Nc3cc(C(F)(F)F)ccc3N3CCOCC3)nc2n1`, the percent growth is 162%. Regarding `Cc1cc2nc(NC(=O)C(C)(C)C)nc(Cl)c2n1Cc1ccc(Cl)cc1`, the percent growth is 82.9%. As for `N#Cc1ccc(-c2cnc(N)c(-c3ccc(C(N)=O)cc3)n2)cc1`, the figure is 64.5%. Then `N=C(N)c1ccc(OCCCCCOc2ccc(C(=N)N)cc2)cc1`, with 48.7%; and `COc1cccc(CC(=O)N2CCC(n3c(C)nc4ccc(F)cc43)CC2)c1`, with 118%. Then `CCn1cnc2c(Nc3cc(F)cc(F)c3)nc(C#N)nc21`, with 95.2%; and `Cc1ccc(S(=O)(=O)Nc2ccc(CN3CCN(C(=O)c4cccc(C#N)c4)CC3)cc2)cc1`, with 90.9%; and `O=C(Cn1ccnc1[N+](=O)[O-])NCc1ccccc1`, with 129%. For `CN(C(=O)c1cc2c(-c3cncnc3)cccc2[nH]1)c1ccccc1`, the percent growth was 51.3%. `CN1CCN(S(=O)(=O)c2ccc(-c3ccc4c(Nc5ccc6nn[nH]c6c5)ccnc4c3)cc2)CC1`: the percent growth was 151%.

Take `COc1ccc(Oc2ccc([C@@H](C)N(C)c3ncc4c(N)nc(N)nc4n3)cc2)cc1`: the percent growth was 0.491% (active). Then `O=C(NC1CCCCC1)N1CCN(Cc2ccc3c(c2)OCO3)CC1`, with 74.6%; and `CC(C)(C)c1cnc(NC(=O)c2ccccc2O)s1`, with 99.3%. Take `COc1cc(OC)cc(C(=O)NCC2Cc3cc(Cl)cc(-c4ccncc4)c3O2)c1` (stereo not given): the percent growth was 55.9%.
